40 molecules from PubChem BioAssay (NCI) can be followed below.

This is part of a sample that, as a whole, favours compounds with a hit. Of some 83,000 tested, about 20% had one in any assay.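 Values shown are percent growth following 48 h exposure of cells in 96-well plates to a single concentration of compound; below 10 was considered active.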 Unmarked numbers belong to inactive results. The source made the active and inactive calls.

The assay deals with MDA-MB-468 breast. Kind of assay: NCI-60 one-dose screen, 48 h (100 = growth as untreated, 0 = no growth, -100 = all killed). Conditions: 10 µM unless noted.
As for `COc1cc2cn3c4ccc(O)cc4nc(N)c3c2cc1OC`, the growth was -32.3% (active).

For `COc1ccc(/C=C2\N=C(Nc3ccccc3)N(NC(=O)c3ccccn3)C2=O)cc1`, the growth was 97.2%.

As to `N#CSc1cc(S(N)(=O)=O)ccc1N`, the growth is 105%.

In the case of `COc1cccc(/C=N/N=C(N)N)c1`, the growth was 90%.

Consider `COc1nc(/C=C\Nc2ccc3c(c2)OCCOCCOCCOCCO3)nc(OC)n1`, for which the growth is 108%.

In the case of `CC(C)(C)c1ccc(OCCCCCCN2CCNCC2)cc1`, the growth was 10.6%.

As to `Cc1ccc(S(=O)(=O)Nc2ccc(-c3cc(-c4cccc(F)c4)c(C#N)c(N)n3)cc2)cc1`, the growth was -14.9% (active).

For `CC(C)(C)c1ccc(S(=O)(=O)Oc2ccc(-c3sc4cc(OS(=O)(=O)c5ccc(C(C)(C)C)cc5)ccc4c3C(=O)c3ccc(OCCN4CCCCC4)cc3)cc2)cc1`, the growth is 90%.

For the molecule `COc1ccc(NC(=O)c2sc3nc(C)c(C(C)=O)cc3c2N)cc1`, the growth was 91.8%.

`COc1cc(NC(=O)c2cc(O)c(C/C=C(\C)CCC=C(C)C)c(O)c2)cc2c1O[C@]1(C)CC[C@@H](O)C(C)(C)[C@H]1C2`: the growth is 21.9%.

For `NC(=O)NS(=O)(=O)c1ccc(N2N=C(C(F)(F)F)CC2c2cc(C(F)(F)F)cc(C(F)(F)F)c2)cc1` (stereo not given), the growth was 70.1%.

Consider `CC(O)C(NC(=O)C1CCCN1C(=O)CNC(=O)C1CC(=O)NCC(=O)NC(Cc2c[nH]c3ccccc23)C(=O)NC(Cc2ccc(O)cc2)C(=O)NCC(=O)NC(CO)C(=O)NC(CCC(N)=O)C(=O)NC(Cc2c[nH]c3ccccc23)C(=O)N1)C(=O)NCC(=O)NC(CCC(N)=O)C(=O)NC(CCCNC(=N)N)C(=O)NC(CC(=O)O)C(=O)O` (stereo not given), for which the growth is 100%.

With `COc1ccccc1NC(=O)Nc1ccc(-c2nc3ccccc3o2)cc1`, the growth was 101%.

Regarding `C=C1C(=O)O[C@H]2[C@H]1CC/C(COC(=O)NCc1ccc(Cn3c(=O)sn(CCCl)c3=O)cc1)=C\CC[C@@]1(C)O[C@@H]21`, the growth is 5.52% (active).

Consider `NC(=S)c1csc(CCNC(=O)c2ccccc2)n1`, for which the growth is 109%.

In the case of `COc1ccc2[nH]c3nc4cnccc4cc3c2c1`, the growth is 117%.

On to `CCn1cc(C(=O)O)c(=O)c2cc(F)c(N3CCN(S(=O)(=O)c4cccc5ccccc45)CC3)cc21`, for which the growth was 4.79% (active).

As for `C/C(=N\NC(=O)Cn1c(-c2ccc(S(C)(=O)=O)cc2)nc2cc(Cl)ccc21)c1ccc(Cl)cc1`, the growth was 68.7%.

As to `Cc1ccncc1C(N)=O`, the growth was 93.8%.

`CC1(C)OC(=O)C(c2ccsc2)C(=O)O1`: the growth is 114%.

Turning to `COc1cc(C(=O)c2cc(C(C)=O)c3c4ccccc4ccn23)cc(OC)c1OC`, the growth is 42.1%.

With `Oc1[nH]c2ccccc2c1/C=c1/cc2c(c(-c3ccc(C(F)(F)F)cc3)n1)=Nc1ccccc1-2`, the growth is 21.6%.

`COc1cccc(-c2nn(-c3ccccc3)cc2-c2ccnc(NCCCNS(=O)(=O)c3ccc(Cl)cc3)c2)c1`: the growth was 25.6%.

On to `CCCCCCNC(=O)Oc1ccc(/C(=C(/C)c2ccc(OC)cc2)c2ccc(OCCN3CCCC3)cc2)cc1`, for which the growth was 87.1%.

Turning to `Cc1csc(Nc2nc(-c3cccc(Br)c3)nc(C(Cl)(Cl)Cl)n2)n1`, the growth was -29.8% (active).

`C#CCNC(=O)CC[C@@H](C)[C@H]1CC[C@H]2[C@@H]3CC[C@@H]4CC(=O)CC[C@]4(C)[C@H]3CC[C@]12C`: the growth is -19.7% [100 µM] (active).

For `C=CC(=O)N1CC2(CCC(n3nc(-c4ccc(Oc5ccccc5)cc4)c4c(N)ncnc43)CC2)C1`, the growth is -58.1% (active).

`COc1ccc2[nH]cc(/C=N/Nc3ccnc4cc(Cl)ccc34)c2c1`: the growth was -80.8% (active).

As to `Cc1c(Cl)cccc1C(=O)Nc1nc2c(s1)CN(C(=O)Nc1cccc(C(F)(F)F)c1)CC2`, the growth was 16.7%.

On to `O=C(Nc1cccc(NC(=O)Nc2cc(C(F)(F)F)ccc2Cl)c1)Nc1cc(C(F)(F)F)ccc1Cl`, for which the growth was -8.33% (active).

Consider `Nc1ccc(C2=NN(C(=O)c3cc(-c4ccc(Cl)cc4)nc4ccccc34)C(c3ccccc3)C2)cc1` (stereo not given), for which the growth is 7.91% (active).

For the molecule `CCOC(=O)CNC(=O)C1(NC(=O)CNC(=O)OCc2ccccc2)CCCC1`, the growth was 131%.

Consider `CC(C)C1=NOC(=O)C1=Cc1cn(-c2ccccc2)nc1-c1ccc(Cl)cc1`, for which the growth was 86.7%.

For the molecule `CC(=O)c1sc(Nc2cccc(Nc3nc(C)c(C)s3)c2)nc1C`, the growth is 55%.

Regarding `C#CCOc1cccc(-c2ncnc3cc(NC(=O)C=C)ccc23)c1`, the growth is -8.85% (active).

Turning to `C#CCOc1cc(/C=N/Nc2nc(-c3ccc(OC)cc3)cs2)ccc1O`, the growth was 43%.

In the case of `CC1=NN(c2ccccc2)C(=O)/C1=C\N1CC(=O)NC1=S`, the growth is 101%.

Consider `N#CC1=C(N)Oc2c(ccc3ccccc23)C1c1ccc([N+](=O)[O-])cc1` (stereo not given), for which the growth was 90%.

For `Cc1cc(/C=C/c2ccc3cc(N(C)C)ccc3[n+]2C)c(C)n1-c1ccccc1`, the growth is -81.9% (active).

Turning to `OC1CCN(CCCOc2c3ccccc3nc3c2oc2ccccc23)CC1`, the growth was -16.4% (active).
